# Source: PubChem BioAssay (The Scripps Research Institute Molecular Screening Center)
# Most compounds without a hit are left out; they make up all but 4.8% or so of the library.
# SMARCA2 activ = SMARCA2 function activation, primary screen; activation, % at 9.1 µM; MG213 cells, MMTV-luciferase reporter, dexamethasone, overnight; 1% of 370,000 active; in the data active = activation above about 7.8%
# ssDAF12 agonist = activators of S. stercoralis DAF-12 nuclear receptor; HEK293 ssDAF-12/GRIP1 lit1-tk-luc reporter, luminescence; % of 3 µM dafachronic acid response; activation, % at 6.8 µM; 1% of 370,000 active;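 active = activation above the mean over all tested compounds plus 3 SD, cut at about 0.9% in these data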
# DAX1 inh-1 = NR0B1 (DAX1) inhibition; P51843; HEK293 Gal4-DAX1 luciferase reporter, luminescence; inhibition, % at 6.75 µM; 0.99% of 340,000 active;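 active = inhibition above the mean over all tested compounds plus 3 SD, cut at about 4.2% in these data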;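 note: inhibition shows as a rise in luminescence from relieved DAX1 repression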
# Target sequence (P51843 207-470 limits assumed): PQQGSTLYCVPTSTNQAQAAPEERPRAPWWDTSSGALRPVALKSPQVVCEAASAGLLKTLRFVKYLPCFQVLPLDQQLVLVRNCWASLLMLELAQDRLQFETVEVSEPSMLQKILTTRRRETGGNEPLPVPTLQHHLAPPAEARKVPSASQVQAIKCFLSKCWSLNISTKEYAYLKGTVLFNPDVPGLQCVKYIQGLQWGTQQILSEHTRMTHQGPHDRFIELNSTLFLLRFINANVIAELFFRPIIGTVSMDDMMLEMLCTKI
# DAX1 inh-2 = inhibitors of DAX1 repression of SF-1 activated StAR promoter; inhibition, % at 6.8 µM; 1.1% of 370,000 active; HEK293T StAR-luciferase reporter, SF-1/DAX-1 repression relief;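 active = inhibition above the mean over all tested compounds plus 3 SD, cut at about 3.6% in these data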;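 note: higher inhibition means more luminescence from relief of DAX-1 repression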
# hcDAF-12 act = activates DAF-12 receptor from parasite H. contortus | HEK293 hcDAF-12 lit1-tk-luc reporter, luminescence; 0% DMSO, 100% Δ7-dafachronic acid | activation, % at 6.8 µM | 1.4% of 370,000 active;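 active = activation above the mean of all tested compounds plus 3 SD, cut at about 5.5% in these data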
# hgDAF-12 ag = activates the H. glycines DAF-12 receptor ligand-binding domain; HEK293 GAL4-hgDAF12 UAS-luciferase reporter, agonist luminescence; normalized to butyrate control; activation, % at 6.8 µM; 1.8% of 370,000 active; AID 687014;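 active = activation above a cutoff set at the mean of all screened compounds plus 3 SD, cut at about 10% in these data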
# SMARCA2 act conf = SMARCA2 activation, confirmation screen; shares compounds with SMARCA2 activ; MG213 cells, MMTV-luciferase with dexamethasone, luminescence, overnight; MG213 cells expressing E1A, Rb sequestered; DMSO wells 0%, reference activator 100%; activation, % at 9.1 µM; 30% of 3,500 active; AID 652260;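 active = activation above its plate's cutoff, the mean activation of tested wells plus 3 SD, cut at about 7.9% in these data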
# GAL4-VP16 Luc = counter-screen for SMARCA2 activators: GAL4-VP16 luciferase reporter activation; shares compounds with SMARCA2 activ; HEK293 GAL4-VP16 pG5luc reporter, luciferase luminescence; scaled: DMSO wells 0%, SAHA wells 100%; activation, % at 9.1 µM; 41% of 3,500 active; AID 686939;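 active = activation above the solvent-only control well mean plus 3 SD, averaged across control plates, cut at about 5.2% in these data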
# A number is an active result; i = inactive; nt = no result shown; ! = not active in a repeat.
SMILES,SMARCA2 activ,ssDAF12 agonist,DAX1 inh-1,DAX1 inh-2,hcDAF-12 act,hgDAF-12 ag,SMARCA2 act conf,GAL4-VP16 Luc
O=C(OCc1cn(Cc2ccc(C(F)(F)F)cc2)nn1)N1CCCC1,i,i,nt,i,i,i,nt,nt
COC(=O)C[C@@H]1CC[C@H]2[C@H](COc3ccc(NC(=O)c4ccc(OC)cc4)cc3C(=O)N2C)O1,i,i,nt,i,i,i,nt,nt
NNC(=O)C(Cc1ccc(O)cc1)N1Cc2ccccc2C1=O (configuration not stated),i,i,i,i,i,i,nt,nt
CC(Oc1ccc(Br)cc1)C(=O)N1CCc2ccccc21 (configuration not stated),i,i,i,i,i,i,nt,nt
COc1ccc2c(c1)CNC2CS(=O)(=O)NCC(C)C (configuration not stated),i,i,nt,i,i,i,nt,nt
COc1ccc(-c2cc(C(=O)NC3=NCCS3)c3ccccc3n2)cc1OC,i,i,i,i,i,i,nt,nt
CCc1ccc(-n2c(=O)c3ccccc3n(CC(=O)NCc3ccco3)c2=O)cc1,8.6,i,i,i,i,i,i,i
COc1ccc(CN2C(=O)[C@]3(NCCc4c3[nH]c3ccc(OC)cc43)c3cc(Br)ccc32)cc1,i,i,nt,i,i,i,nt,nt
C/C(N)=C(/C#N)C(=O)CSc1n[nH]c(-c2ccccc2Br)n1,8.6!,i,i,i,i,i,i,i
O=C(NC1CCCCN(Cc2ccc(OC(F)(F)F)cc2)C1=O)c1ccc2ccccc2c1 (configuration not stated),i,i,nt,i,i,i,nt,nt
CN(Cc1ccccc1)S(=O)(=O)c1ccc2[nH]c(=O)ccc2c1,8.7,i,i,i,i,i,i,i
O=C(CSc1nnc(Cc2ccccc2)o1)NCCc1ccccc1,8.2,i,i,i,i,i,i,i
S=c1[nH]nc(Nc2cccc3ccccc23)s1,11,i,nt,i,i,i,i,i
COCc1cc(C)nc(OCC(=O)N/N=C/c2ccc(-c3cc([N+](=O)[O-])ccc3C)o2)c1C#N,i,i,i,i,i,i,nt,nt
COc1ccc(CNS(=O)(=O)CC2NCc3cc(OC)ccc32)cc1 (configuration not stated),10.0,i,nt,i,i,i,i,i
COc1ccc(CNC(=O)C(C)Sc2nc3ccccc3c(=O)n2CCCN2CCOCC2)cc1 (configuration not stated),11,i,i,i,i,i,i,i
Cc1nn(C)cc1CNC(=O)Nc1ccc(Cl)c(Cl)c1,8.0,i,i,i,i,i,i,6.9
O=C(CNC(=O)c1ccc(Br)cc1)NC1CC1,i,i,i,i,i,i,nt,nt
COC(=O)c1cc(S(=O)(=O)N2CCCC2=O)c(Cl)cc1Cl,8.0,i,i,i,i,i,i,i
O=C(N/N=C/C(Cl)=C\c1ccccc1)c1ccco1,12,i,5.8,i,i,i,i,8.3
Cc1ccc(NC(=O)C2CCCN(c3ncccn3)C2)cc1C (configuration not stated),15,i,i,i,i,i,i,7.0
COc1nc(C)ccc1-c1noc(-c2cccnc2)n1,11,i,i,i,i,i,i,7.1
COc1ccccc1CNC(=O)CSc1ccc(C)cc1,i,i,i,i,i,i,nt,nt
Cc1ccc(NC(=O)CNC(=O)c2ccc(C)s2)nc1,i,i,i,i,i,i,nt,nt
Cn1cc(-c2nc3ccccc3[nH]2)c2ccccc21,9.0,i,i,i,i,i,15,i
COc1ccc(C(=O)N/N=C/c2cccnc2)cc1,11,i,i,i,i,i,i,i
Cc1cc(-n2cnnn2)ccc1C(C)C,8.5,i,i,i,i,i,i,i
CCCC/C=C1/[C@@H](CC)N(Cc2ccc(OC)cc2OC)C2=N[C@@H](c3ccccc3)CC(=O)N21,nt,i,nt,nt,i,i,nt,nt
